Results as given in the supplement of paper PMC10849652.
Of roughly 8,800 targets only a part is listed; those with a hit were picked by preference. About 0.5% of all pairs of compound and target were hits.

Key:
Assay in all cases: log2 fold change, soluble protein after heating vs DMSO (PISA); higher = thermal stabilisation; K562 lysate, 10 uM; active = over 0.2 and 3.5 SD of the protein, either way, in both replicates (recomputed)
erlotinib = compound: C#Cc1cccc(Nc2ncnc3cc(OCCOC)c(OCCOC)cc23)c1 [erlotinib]
How it was run: (§1)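 The values are log-two fold changes in thermal stability compared with solvent controls and come from duplicates. They were obtained by TMTpro 16plex LC-MS/MS, with channel sums equalised, on the supernatant after 21,000xg for 90 min. That supernatant came from crude K562 extract at 1 mg/mL protein treated with 10 μM compound for 30 min, heated for 3 min across 48°C-58°C, pooled and brought to 0.5% NP-40 at 4°C.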

[1] = compound: C/C(=N\NC(=O)C1=CC(=CC=C1)S(=O)(=O)N2CCOCC2)/C3=C(C=CC(=C3)Cl)O
How it was run: as §1

[2] = compound: C1=CC(=CC=C1C2=NC3=C(N2)C=C(C=C3)C(=O)N)OC4=CC=C(C=C4)Cl
How it was run: as §1

[3] = compound: C1=CC2=C(C=CC(=C2)/C=C\3/C(=O)NC(=NCC4=CC=CS4)S3)N=C1
How it was run: as §1

[4] = compound: C1=CC2=NC=CN=C2C=C1/C=C/3\C(=O)NC(=O)S3
How it was run: as §1

[5] = compound: C1=CC=C(C=C1)C2=NC(=C(N2)C3=CC=NC=C3)C4=CC(=C(C=C4)Cl)O
How it was run: as §1

[6] = compound: C1=CC=C2C(=C1)C3=NNC4=CC=CC(=C43)C2=O
How it was run: as §1

[7] = compound: C1CCN(C1)C(=O)NC2=CC=CC(=C2)NC3=NC=C(C(=N3)NCCC4=CN=CN4)Br
How it was run: as §1

[8] = compound: C1CN(CCC1(CC2=CC=C(C=C2)Cl)N)C3=NC=NC4=C3C=CN4
How it was run: as §1

IRAK-1-4 Inhibitor I = compound: C1COCCN1CCN2C3=CC=CC=C3N=C2NC(=O)C4=CC(=CC=C4)[N+](=O)[O-] [IRAK-1-4 Inhibitor I]
How it was run: as §1

ibrutinib = compound: C=CC(=O)N1CCC[C@@H](n2nc(-c3ccc(Oc4ccccc4)cc3)c3c(N)ncnc32)C1 [ibrutinib]
How it was run: as §1

[9] = compound: CC(=O)c1cnc2ccc(-c3cc(Cl)c(O)c(Cl)c3)nc2c1N[C@H]1CC[C@H](CN(C)C)CC1
How it was run: as §1

ralimetinib = compound: CC(C)(C)Cn1c(N)nc2ccc(-c3[nH]c(C(C)(C)C)nc3-c3ccc(F)cc3)nc21 [ralimetinib]
How it was run: as §1

[10] = compound: CC(C)(O)CC(=O)NCCn1ccc2ncnc(Nc3ccc(Oc4cccc(C(F)(F)F)c4)c(Cl)c3)c21
How it was run: as §1

[11] = compound: CC(C)C1=C2N=C(C=C(N2N=C1)NCC3=CC=CC=C3)NCCCCCCN
How it was run: as §1

[12] = compound: CC1=C(C(CC(=O)N1)C2=CC=C(C=C2)C(F)(F)F)C(=O)NC3=C(C=C4C(=C3)C=NN4)F
How it was run: as §1

[13] = compound: CC1=C(C2=C(C=C1)C(=O)C3=CC=CC=C3N2CCCN)C
How it was run: as §1

[14] = compound: CC1=C(C=C(C=C1)NC(=O)C2=CC(=CC=C2)C(C)(C)C#N)NC3=CC4=C(C=C3)N=CN(C4=O)C
How it was run: as §1

[15] = compound: CC1=C(C=C(C=C1)NC(=O)C2=CC(=CC=C2)N(C)C)NC(=O)C3=CC=C(C=C3)O
How it was run: as §1

[16] = compound: CC1=CC=C(C=C1)SC2=C3C=C(SC3=CN=C2)C(=O)N
How it was run: as §1

Measured: log2 fold change

RNASEH2B (UniProt Q5TBB1)
inactive: erlotinib -0.01 | [1] 0.006 | [2] -0.024 | [3] 0.019 | [4] -0.011 | [5] 0.009 | [6] 0.024 | [7] -0.01 | [8] -0.041 | IRAK-1-4 Inhibitor I -0.003 | ibrutinib -0.001 | [9] -0.032 | ralimetinib 0.026 | [10] 0 | [11] 0.031 | [12] -0.025 | [13] 0.024 | [14] 0.005 | [15] 0.025 | [16] 0.009

RCC1 isoform 2 (UniProt P18754)
inactive: erlotinib 0.016 | [1] 0.005 | [2] -0.033 | [3] 0 | [4] 0.017 | [5] 0.007 | [6] -0.024 | [7] -0.008 | [8] -0.043 | IRAK-1-4 Inhibitor I -0.022 | ibrutinib -0.008 | [9] 0.012 | ralimetinib 0.041 | [10] 0.019 | [11] 0.015 | [12] -0.048 | [13] -0.037 | [14] -0.01 | [15] 0.036 | [16] 0.01

RFWD3 (UniProt Q6PCD5)
inactive: erlotinib -0.12 | [1] 0.005 | [2] 0.048 | [3] -0.061 | [4] 0.062 | [5] 0.029 | [6] -0.039 | [7] -0.086 | [8] 0.053 | IRAK-1-4 Inhibitor I 0.054 | ibrutinib -0.001 | ralimetinib 0.039 | [10] -0.059 | [11] 0.066 | [12] 0.059 | [13] -0.06 | [14] 0.087 | [15] -0.007

ROCK1 (UniProt Q13464)
inactive: erlotinib -0.01 | [1] 0.029 | [2] 0 | [3] 0.075 | [4] -0.036 | [5] -0.004 | [6] -0.041 | [7] 0.008 | [8] 0.075 | IRAK-1-4 Inhibitor I 0.004 | ibrutinib -0.002 | [9] -0.027 | ralimetinib -0.005 | [10] -0.021 | [11] -0.003 | [12] 0.096 | [13] -0.041 | [14] 0.006 | [15] 0.024 | [16] 0.002

R3HCC1 (UniProt Q9Y3T6)
inactive: erlotinib -0.015 | [1] -0.118 | [2] 0.055 | [3] 0.074 | [4] -0.086 | [5] 0.071 | [6] -0.008 | [7] 0.006 | [8] -0.016 | IRAK-1-4 Inhibitor I -0.044 | ibrutinib 0.02 | [9] 0.058 | ralimetinib 0.016 | [10] -0.028 | [11] -0.045 | [12] 0.022 | [13] -0.061 | [14] 0.017 | [15] -0.001 | [16] 0.025

RALGAPA1 isoform 6 (UniProt Q6GYQ0)
inactive: erlotinib 0.056 | [1] -0.093 | [2] 0.098 | [3] 0.065 | [4] -0.105 | [5] -0.064 | [6] -0.015 | [7] -0.042 | [8] 0.031 | IRAK-1-4 Inhibitor I 0.004 | ibrutinib 0.047 | [9] -0.06 | ralimetinib 0.01 | [10] 0.002 | [11] -0.01 | [12] -0.039 | [13] 0.02 | [14] -0.007 | [15] 0.038 | [16] -0.081

SESN2 (UniProt P58004)
UniProt P58004, sequence (P58004 whole entry, looked up): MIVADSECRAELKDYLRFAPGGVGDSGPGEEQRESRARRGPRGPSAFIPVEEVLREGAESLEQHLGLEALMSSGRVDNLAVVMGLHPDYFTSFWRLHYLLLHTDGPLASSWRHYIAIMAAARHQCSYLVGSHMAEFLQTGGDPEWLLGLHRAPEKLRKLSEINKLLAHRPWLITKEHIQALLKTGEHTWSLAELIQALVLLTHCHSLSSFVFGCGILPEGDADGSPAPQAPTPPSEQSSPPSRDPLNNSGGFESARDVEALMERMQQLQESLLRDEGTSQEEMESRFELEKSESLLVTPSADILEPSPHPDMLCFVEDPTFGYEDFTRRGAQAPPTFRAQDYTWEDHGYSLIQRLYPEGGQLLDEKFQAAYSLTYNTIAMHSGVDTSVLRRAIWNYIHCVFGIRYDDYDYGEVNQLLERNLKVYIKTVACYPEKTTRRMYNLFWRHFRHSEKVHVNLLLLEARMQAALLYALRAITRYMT
inactive: erlotinib 0.043 | [1] 0.102 | [2] -0.007 | [3] -0.017 | [4] 0.023 | [5] -0.037 | [6] -0.07 | [7] 0.051 | [8] -0.014 | IRAK-1-4 Inhibitor I -0.048 | ibrutinib -0.001 | [9] -0.038 | ralimetinib 0.018 | [10] 0.007 | [11] 0.019 | [12] -0.051 | [13] -0.064 | [14] 0.008 | [15] 0.078 | [16] 0.205

RABGGTB (UniProt P53611)
UniProt P53611, sequence (P53611 whole entry, looked up): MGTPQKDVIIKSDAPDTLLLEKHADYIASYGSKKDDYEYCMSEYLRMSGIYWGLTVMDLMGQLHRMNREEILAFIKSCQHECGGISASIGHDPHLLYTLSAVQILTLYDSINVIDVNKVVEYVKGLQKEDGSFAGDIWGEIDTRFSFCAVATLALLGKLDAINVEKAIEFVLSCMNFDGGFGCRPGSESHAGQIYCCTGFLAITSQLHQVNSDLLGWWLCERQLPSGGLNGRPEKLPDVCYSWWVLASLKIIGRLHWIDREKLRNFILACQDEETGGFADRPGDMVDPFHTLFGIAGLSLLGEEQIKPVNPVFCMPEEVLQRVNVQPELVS
inactive: erlotinib 0.01 | [1] 0.026 | [2] -0.015 | [3] 0.021 | [4] 0.04 | [5] -0.023 | [6] -0.093 | [7] -0.029 | [8] 0.003 | IRAK-1-4 Inhibitor I 0.03 | ibrutinib -0.017 | [9] -0.042 | ralimetinib 0.018 | [10] -0.052 | [11] 0.015 | [12] -0.002 | [13] -0.006 | [14] -0.013 | [15] 0.048 | [16] 0.013

SCO1 (UniProt O75880)
inactive: erlotinib 0.008 | [1] -0.06 | [2] 0.036 | [3] -0.014 | [4] 0.011 | [5] 0.012 | [6] -0.045 | [7] 0.033 | [8] 0.068 | IRAK-1-4 Inhibitor I 0.006 | ibrutinib 0.029 | [9] 0.006 | ralimetinib -0.006 | [10] -0.072 | [11] -0.11 | [12] 0.044 | [13] -0.011 | [14] 0.021 | [15] -0.065 | [16] -0.023

RAI14 isoform 2 (UniProt Q9P0K7)
UniProt Q9P0K7, sequence (Q9P0K7 whole entry, looked up): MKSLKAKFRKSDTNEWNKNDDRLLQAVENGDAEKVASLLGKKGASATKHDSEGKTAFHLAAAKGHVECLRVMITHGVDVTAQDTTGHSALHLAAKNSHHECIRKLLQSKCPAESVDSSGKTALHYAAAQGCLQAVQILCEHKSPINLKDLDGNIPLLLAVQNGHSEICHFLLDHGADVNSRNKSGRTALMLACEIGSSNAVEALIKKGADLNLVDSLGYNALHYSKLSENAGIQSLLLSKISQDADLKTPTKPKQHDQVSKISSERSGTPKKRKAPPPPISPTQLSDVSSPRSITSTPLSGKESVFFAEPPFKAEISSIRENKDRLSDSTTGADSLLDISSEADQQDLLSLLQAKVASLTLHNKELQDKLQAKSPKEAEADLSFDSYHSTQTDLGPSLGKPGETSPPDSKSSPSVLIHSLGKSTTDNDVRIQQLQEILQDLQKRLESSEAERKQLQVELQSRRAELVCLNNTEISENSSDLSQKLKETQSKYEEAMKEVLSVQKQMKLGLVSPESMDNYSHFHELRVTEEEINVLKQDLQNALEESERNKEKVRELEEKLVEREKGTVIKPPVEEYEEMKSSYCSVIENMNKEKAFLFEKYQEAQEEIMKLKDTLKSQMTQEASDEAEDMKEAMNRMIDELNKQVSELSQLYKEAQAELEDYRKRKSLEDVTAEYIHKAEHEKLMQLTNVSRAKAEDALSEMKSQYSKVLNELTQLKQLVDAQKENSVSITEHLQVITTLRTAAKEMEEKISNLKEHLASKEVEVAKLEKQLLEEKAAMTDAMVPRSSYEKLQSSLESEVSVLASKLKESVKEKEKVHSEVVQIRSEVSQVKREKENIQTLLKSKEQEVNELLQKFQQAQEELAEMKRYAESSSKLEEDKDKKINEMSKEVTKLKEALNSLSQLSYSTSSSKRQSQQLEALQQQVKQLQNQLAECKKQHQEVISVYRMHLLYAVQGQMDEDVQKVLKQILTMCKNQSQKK
inactive: erlotinib 0.015 | [1] 0.006 | [2] -0.007 | [3] 0.004 | [4] 0.001 | [5] 0.021 | [6] 0.02 | [7] 0 | [8] -0.018 | IRAK-1-4 Inhibitor I -0.028 | ibrutinib -0.019 | [9] -0.007 | ralimetinib -0.011 | [10] -0.01 | [11] -0.004 | [12] 0.017 | [13] -0.024 | [14] 0.01 | [15] 0.024 | [16] 0.001

RELN (UniProt P78509)
active: [9] -0.237
inactive: erlotinib 0.012 | [1] 0.004 | [2] 0.014 | [3] 0.025 | [4] 0.001 | [5] 0.033 | [6] -0.015 | [7] 0.042 | [8] 0.058 | IRAK-1-4 Inhibitor I 0.002 | ibrutinib 0.011 | ralimetinib 0.011 | [10] -0.038 | [11] -0.039 | [12] -0.01 | [13] 0 | [14] -0.002 | [15] 0.041 | [16] 0.09

RAB5IF isoform 5 (UniProt Q9BUV8)
UniProt Q9BUV8, sequence (Q9BUV8 whole entry, looked up): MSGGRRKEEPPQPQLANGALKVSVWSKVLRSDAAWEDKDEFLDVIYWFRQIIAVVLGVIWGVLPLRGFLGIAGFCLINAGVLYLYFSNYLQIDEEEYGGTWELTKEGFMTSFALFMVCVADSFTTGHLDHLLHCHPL
inactive: erlotinib 0.193 | [1] 0.021 | [2] 0.082 | [3] 0.001 | [4] -0.052 | [6] -0.036 | [7] -0.065 | [8] 0.034 | ibrutinib -0.039 | [9] -0.029 | [11] -0.163 | [12] 0.086 | [13] -0.165 | [16] 0.073

RAP1B (UniProt F5GZG1)
inactive: erlotinib -0.028 | [1] 0.332 | [2] 0.101 | [3] -0.048 | [4] -0.206 | [6] -0.08 | [7] -0.081 | [8] 0.04 | ibrutinib 0.01 | [9] -0.021 | [11] 0.061 | [12] 0.036 | [13] 0.019 | [14] -0.124 | [16] 0.117

SEMA4G isoform 2 (UniProt Q9NTN9)
inactive: erlotinib 0.005 | [1] -0.137 | [2] -0.063 | [3] 0.032 | [6] -0.011 | [7] 0.034 | [8] -0.112 | [11] -0.013 | [13] -0.021 | [14] -0.137

ROBO2 isoform 3 (UniProt Q9HCK4)
UniProt Q9HCK4, sequence (Q9HCK4 whole entry, looked up): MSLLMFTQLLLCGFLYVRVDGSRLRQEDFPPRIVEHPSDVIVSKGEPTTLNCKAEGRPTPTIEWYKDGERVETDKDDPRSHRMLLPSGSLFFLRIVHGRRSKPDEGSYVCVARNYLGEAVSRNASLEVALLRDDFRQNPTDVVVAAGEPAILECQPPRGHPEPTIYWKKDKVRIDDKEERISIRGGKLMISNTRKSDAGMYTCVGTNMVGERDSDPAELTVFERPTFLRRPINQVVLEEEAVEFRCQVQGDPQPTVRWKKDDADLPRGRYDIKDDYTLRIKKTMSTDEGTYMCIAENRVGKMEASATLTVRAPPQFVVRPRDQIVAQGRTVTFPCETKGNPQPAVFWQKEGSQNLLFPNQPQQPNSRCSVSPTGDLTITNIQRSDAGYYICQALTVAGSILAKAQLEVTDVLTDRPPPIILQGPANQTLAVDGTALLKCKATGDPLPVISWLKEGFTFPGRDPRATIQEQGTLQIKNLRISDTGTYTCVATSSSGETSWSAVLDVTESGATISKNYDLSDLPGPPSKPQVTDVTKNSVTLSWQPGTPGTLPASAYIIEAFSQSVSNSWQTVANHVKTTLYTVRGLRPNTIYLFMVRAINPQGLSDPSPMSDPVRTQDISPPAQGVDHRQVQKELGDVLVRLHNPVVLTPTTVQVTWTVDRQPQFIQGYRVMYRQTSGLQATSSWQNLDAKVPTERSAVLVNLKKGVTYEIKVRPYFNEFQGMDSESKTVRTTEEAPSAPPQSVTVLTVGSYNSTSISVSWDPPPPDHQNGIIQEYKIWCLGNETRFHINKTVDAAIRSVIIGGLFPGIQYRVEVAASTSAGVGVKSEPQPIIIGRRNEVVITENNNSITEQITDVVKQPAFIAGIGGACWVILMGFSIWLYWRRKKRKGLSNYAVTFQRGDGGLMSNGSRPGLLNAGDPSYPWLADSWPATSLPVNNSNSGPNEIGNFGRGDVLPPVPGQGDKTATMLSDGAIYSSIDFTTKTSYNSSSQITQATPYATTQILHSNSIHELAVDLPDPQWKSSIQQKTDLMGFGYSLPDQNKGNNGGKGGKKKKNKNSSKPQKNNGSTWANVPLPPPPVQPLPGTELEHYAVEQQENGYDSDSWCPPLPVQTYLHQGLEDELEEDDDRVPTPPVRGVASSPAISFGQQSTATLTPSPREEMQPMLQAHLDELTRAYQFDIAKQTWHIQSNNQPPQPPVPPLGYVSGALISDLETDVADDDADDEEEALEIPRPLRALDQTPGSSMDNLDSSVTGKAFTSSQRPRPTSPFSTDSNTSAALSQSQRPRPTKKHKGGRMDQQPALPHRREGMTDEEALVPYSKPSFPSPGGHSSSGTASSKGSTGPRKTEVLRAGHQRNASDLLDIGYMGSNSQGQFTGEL
inactive: erlotinib 0.042 | [2] -0.013 | [5] 0.008 | IRAK-1-4 Inhibitor I -0.062 | [9] -0.015 | ralimetinib 0.103 | [10] -0.287 | [11] -0.045 | [14] 0.022 | [15] 0.177 | [16] -0.053

RALGAPB isoform 3 (UniProt Q86X10)
UniProt Q86X10, sequence (Q86X10 whole entry, looked up): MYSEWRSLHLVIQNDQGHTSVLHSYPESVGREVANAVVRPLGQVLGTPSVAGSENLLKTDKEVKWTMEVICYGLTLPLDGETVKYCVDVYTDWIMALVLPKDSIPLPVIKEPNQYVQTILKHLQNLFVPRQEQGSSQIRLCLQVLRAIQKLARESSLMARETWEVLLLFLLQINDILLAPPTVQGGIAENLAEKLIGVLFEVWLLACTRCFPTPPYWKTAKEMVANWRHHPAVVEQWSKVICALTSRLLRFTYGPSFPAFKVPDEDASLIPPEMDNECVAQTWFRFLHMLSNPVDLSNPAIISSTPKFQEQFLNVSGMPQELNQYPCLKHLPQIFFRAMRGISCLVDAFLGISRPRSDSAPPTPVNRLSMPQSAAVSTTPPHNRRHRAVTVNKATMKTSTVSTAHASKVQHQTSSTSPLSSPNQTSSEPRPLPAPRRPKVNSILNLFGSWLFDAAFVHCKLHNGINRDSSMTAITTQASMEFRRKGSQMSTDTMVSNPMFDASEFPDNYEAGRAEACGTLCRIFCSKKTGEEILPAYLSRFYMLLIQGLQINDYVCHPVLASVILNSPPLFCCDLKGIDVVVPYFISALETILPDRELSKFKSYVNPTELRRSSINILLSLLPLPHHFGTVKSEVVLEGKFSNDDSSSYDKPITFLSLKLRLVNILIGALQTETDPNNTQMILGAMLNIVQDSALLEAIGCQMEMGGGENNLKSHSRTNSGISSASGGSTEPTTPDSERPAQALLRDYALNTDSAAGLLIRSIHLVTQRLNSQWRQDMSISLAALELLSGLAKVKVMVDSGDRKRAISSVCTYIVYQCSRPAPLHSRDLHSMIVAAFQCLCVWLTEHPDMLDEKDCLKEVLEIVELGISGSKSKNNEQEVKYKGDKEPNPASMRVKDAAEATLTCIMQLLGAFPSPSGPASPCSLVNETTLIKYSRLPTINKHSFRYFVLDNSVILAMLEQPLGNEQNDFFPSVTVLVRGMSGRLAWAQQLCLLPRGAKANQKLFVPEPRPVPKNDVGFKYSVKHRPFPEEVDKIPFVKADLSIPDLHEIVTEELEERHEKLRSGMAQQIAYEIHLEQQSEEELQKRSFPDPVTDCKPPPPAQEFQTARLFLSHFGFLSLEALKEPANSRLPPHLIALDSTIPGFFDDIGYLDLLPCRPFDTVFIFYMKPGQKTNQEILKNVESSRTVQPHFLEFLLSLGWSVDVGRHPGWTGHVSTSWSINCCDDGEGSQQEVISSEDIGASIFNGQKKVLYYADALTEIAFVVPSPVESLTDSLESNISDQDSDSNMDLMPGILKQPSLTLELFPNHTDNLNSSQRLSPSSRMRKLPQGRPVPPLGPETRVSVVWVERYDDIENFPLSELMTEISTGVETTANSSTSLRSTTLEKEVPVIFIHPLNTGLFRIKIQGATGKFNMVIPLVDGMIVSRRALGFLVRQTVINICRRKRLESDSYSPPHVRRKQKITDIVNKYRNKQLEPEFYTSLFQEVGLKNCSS
inactive: [4] -0.146 | [7] -0.119 | [8] 0 | ibrutinib 0.106 | [13] -0.087

RDH11 (UniProt Q8TC12)
inactive: erlotinib 0.018 | [1] 0.087 | [2] -0.02 | [3] 0.015 | [5] 0.006 | [6] -0.065 | [7] -0.037 | [8] 0.063 | IRAK-1-4 Inhibitor I 0.012 | [9] -0.021 | ralimetinib 0.005 | [10] -0.043 | [11] 0.068 | [12] -0.013 | [13] -0.039 | [14] -0.037 | [15] -0.039 | [16] -0.111
